Screening results (PubChem)
Pf growth 96h: P. falciparum growth inhibition at 96 hour, primary screen for plastid delayed-death inhibitors; P. falciparum luciferase reporter growth, 96 h; 6.9% of 320,000 active; AID 504834; Potency, µM (series often up to 28.7 µM), inactives show top-dose activity change, negative = inhibition, hits mostly inhibitors; further: potency means the concentration at half of the fitted maximal effect; on the % scale 0 is the no-effect control and ±100 the full control effect
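96 h incubation, 37 C, 5% CO2, of luciferase-reporter P. falciparum-infected RBCs (2% hematocrit, 0.05% parasitemia final) with test compounds; endpoint luminescence.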
HCV inh: HCV inhibition. AID 651820. Huh7.5.1 HCVcc-Cre infection, luciferase reporter, 44 h. 3.4% of 340,000 active. Potency, µM (top dose mostly 41.8 µM), inactives show at the top dose activity change, negative = inhibition, actives largely listed as inhibitors; further: potency means the concentration at half of the fitted maximal effect; on the % scale 0 is the no-effect control and ±100 the full control effect
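Whole-lifecycle infectious HCVcc-Cre system; cells 1,000/well, compound then virus (~0.5 moi) added 4 h after plating, 44 h culture. Luciferase read 15 sec following 15 min substrate incubation, room temp.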
Shiga inhibitor: inhibitors of Shiga toxin in Vero cells | inhibition, % at 38.7 µM | 9.2% of 290,000 active | Vero cells, Shiga toxin protein synthesis inhibition reporter; in the data active means inhibition mostly above about 28%, no sharp cut-off; inactive means mostly below about 43%; further: 0% is about no effect
Pf growth 48h: inhibits P. falciparum growth in the first generation, 48 h. Potency, µM (series often up to 28.7 µM), for inactives: top-dose activity change, negative = inhibition, usual class: inhibitors. AID 504832. P. falciparum luciferase growth in erythrocytes, 48 h. 5.9% of 310,000 active; further: potency means the concentration at half of the fitted maximal effect; on the % scale 0 is the no-effect control and ±100 the full control effect
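A one-generation exposure of luciferase-tagged malaria parasites in RPMI 1640/Albumax erythrocyte culture, 37 C and 5% CO2. Inhibition is inferred from decreased luminescence after adding detection reagent.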
HCMV antiviral: blocks human cytomegalovirus replication. 4.5% of 410,000 active. activity change, negative = inhibition, % at 57.5 µM. AID 1259415. HFF cells, HCMV-luciferase reporter, 72 h; hits give low values; in the data active means activity change below about -60%; inconclusive means no clear call, values can overlap the other calls; inactive means above about -39%; further: on the % scale 0 is the no-effect control and ±100 the full control effect
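Human foreskin fibroblasts infected with luciferase-reporter HCMV at MOI 1 PFU/cell, compounds at two doses. Luciferase measured 72 h post infection; normalized to buffer-only basal and Salinomycin (10uM) controls.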
Cycloheximide cs: counter-screen hit for Shiga toxin inhibitors, cycloheximide; max response, %; 12% of 300,000 active; cell reporter, cycloheximide protein synthesis inhibition counterscreen; in the data active means max response mostly above about 13%, no sharp cut-off; inactive means mostly below about 14%; further: read at 38.3 µM for the half of the compounds with a filed dose; 0% is about no effect
* hit, by the source's call; ? = inconclusive; · = not tested or not shown; [ ] = remark or other dose. Hits are enriched below; roughly 21% of the tested compounds scored in any of these assays. Unless noted, the call rests on the fitted dose curve; in most records, active means well fitted inhibition curve with a large enough effect; inconclusive means small, poorly fitted or top-dose-only effect, or another doubt; inactive means no such curve, though single readings can be large or run the other way.

SMILES	Pf growth 96h	HCV inh	Shiga inhibitor	Pf growth 48h	HCMV antiviral	Cycloheximide cs
COc1ccc(NS(=O)(=O)c2ccc3c(c2)NC(=O)CCS3)c(OC)c1	·	·	·	·	5.0	·
CCCNC(=O)N1CC2(CN(C(C)=O)C2)c2c(n(C)c3cc(OC)ccc23)[C@H]1CO	·	·	·	·	3.1	·
CC1CCN(C2=NN3C(=N)/C(=C\c4ccc(OC(=O)c5ccco5)cc4)C(=O)N=C3S2)CC1	?	7.7%	-3.6	9.3%	-36.6	1.4
Cn1cnc(S(=O)(=O)N2CCC(C(=O)NCc3ccc(F)cc3)CC2)c1	·	·	·	·	34.0	·
CCc1ccc(NC(=O)CS(=O)CC(=O)Nc2ccc(N3CCOCC3)cc2)cc1 (stereo not given)	-7.1%	8.4%	-13.9	9.5%	?	-2.9
COc1ccc(-c2c([C@H]3[C@@H]4C=CCC[C@@]4(C)C(=O)N3Cc3ccccc3)ccc3ccccc23)cc1OC	5.22µM*	-13.2%[8.37 µM]	-7.7	5.22µM*	-60.3*	-1.7
CSCC(CO)NS(=O)(=O)c1ccc(C)cc1 (stereo not given)	32.5%	20.2%	15.7	-0.9%	6.8	-2.0
O=C(NCc1ccccn1)c1ccccc1Cl	·	2.5%	34.3	13.1%	28.8	20.2
C[N+](C)(C)CC[N+]1(C)Cc2c(Cl)c(Cl)c(Cl)c(Cl)c2C1	0.239µM*	·	·	-10.1%	·	·
c1ccc(-c2noc(C34CC5CC(CC(C5)C3)C4)n2)cc1	·	7.4%	19.1	23.4%	-6.1	13.7*
Cc1ccc(-c2nn3c(=O)cc(CN4CCN(C(=O)/C=C/c5ccccc5)CC4)nc3s2)cc1	·	·	·	·	4.8	·
Nc1cc(S(=O)(=O)Nc2ccccc2Cl)ccc1N1CCCCC1	·	6.31µM*	·	·	?	·
CCCOc1ccc(C(=O)NNC(=S)NC(=O)c2cccs2)cc1	?	?	-3.2	?	?	-3.4
Cc1ccc(NC(=O)CC(NCC2CCCO2)C(=O)O)cc1C (stereo not given)	-19.0%	-3.5%	-10.9	6.2%	-6.3	-1.2
Cc1cc(OCC(=O)Nc2ccc(C(=O)OC3CCCCC3)cc2)cc(C)c1Cl	·	·	·	·	-14.5	·
Cn1c(-c2ccc(Cl)nc2)nc2ccccc21	64.9%	5.9%	58.1*	20.0%	37.6	14.6*
COCCCOc1ccnc(CS(=O)c2nc3ccccc3[nH]2)c1C (stereo not given)	57.0%	?	47.7*	40.0%	-65.1*	43.5*
COC(=O)[C@H](Cc1ccccc1)[C@@H](C)OS(N)(=O)=O	2.0%	-0.7%	-3.9	7.1%	-17.6	-1.8
O=c1cc(Nc2ccc3c(c2)OCCO3)[nH]c(=O)n1-c1ccc(Br)cc1	-24.9%	-11.8%	-1.5	-7.1%	?	-2.2
Cc1cc(=O)n(-c2ccc(C(=O)O)cc2)[nH]1	5.9%	11.5%	-10.1	18.5%	-23.8	0.2
Cc1csc(NC(=O)[C@@H](NC(=O)c2ccccc2)C(C)C)n1	-12.9%	17.4%	14.7	7.3%	3.0	-2.9
CN(C(=O)c1ccc2c(c1)C(=O)N(CCC1=CCCCC1)C2=O)C1CCCCC1	10.4µM*	4.4%	42.5	·	39.4	12.2
Cc1cc(O)cc2c(=O)c3ccccc3sc12	?	?	131.0*	?	-17.0	42.4*
CSc1nnc(C)c(/C=C/Nc2ccc(C)cc2)n1	21.0%	-26.8%	-4.6	-8.8%	-4.8	-3.2
Cc1cccc(OCC(=O)NNc2c3ccccc3nc3ccccc23)c1	3.7µM*	1µM*	14.9	?	-96.8*	0.8
COc1ccc(NC(=O)C(=O)NCCc2csc(-c3ccc(Cl)cc3)n2)cc1	·	·	·	·	11.9	·
Cc1cc(Br)c(NC(=O)CCl)c(Br)c1	?	-15.4%	-2.1	-40.3%	-65.8*	2.8
